Shown are actives, neighbours in structure and some others; about 2.4% of the full set was active somewhere.
Pol beta inh: blocks human DNA polymerase beta activity. Pol beta primer extension/strand displacement, fluorescence kinetic. AID 485314. Potency, µM (top dose mostly 114 µM), actives largely listed as inhibitors. 340,000 compounds, 1.3% hits
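Homogeneous kinetic assay of primer extension and strand displacement by 10 nM Pol beta, preincubated 15 min at room temperature with compound before 50 nM substrate (final) was added. Read at 0 and 10 min; four-parameter Hill fit.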
POLH inh: blocks human DNA polymerase eta activity; recombinant Pol eta, fluorescent DNA replication assay; Potency, µM (top dose mostly 114 µM), hits mostly inhibitors; 390,000 compounds, 1.2% hits; AID 588591
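Fluorescent replication assay: 50 nM final substrate added after a 15 min room-temperature compound preincubation with 10 nM enzyme. Signal taken at 0 min and again at 10 min.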
Pol iota inh: inhibitors of human DNA polymerase iota | 390,000 compounds, 1% hits | AID 588590 | Potency, µM (highest dose often 115 µM), most hits filed as inhibitors | Q9UNA4 | Pol iota fluorescent replication assay, 10 min
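Fluorescent replication assay read twice, at 0 min and 10 min after adding 50 nM (final) substrate. Enzyme (10 nM) and compounds were first incubated 15 min at room temperature; enzyme-free buffer wells were negative controls.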
TDP1 inh: inhibitors of human tyrosyl-DNA phosphodiesterase TDP1 | Q9NUW8 | recombinant TDP1, AlphaScreen DNA substrate cleavage | Potency, µM (highest dose often 130 µM), most hits filed as inhibitors | 350,000 compounds, 0.28% hits; further: nearly all actives have a fitted effect of over 40% in size
Target sequence (Q9NUW8 whole entry, looked up): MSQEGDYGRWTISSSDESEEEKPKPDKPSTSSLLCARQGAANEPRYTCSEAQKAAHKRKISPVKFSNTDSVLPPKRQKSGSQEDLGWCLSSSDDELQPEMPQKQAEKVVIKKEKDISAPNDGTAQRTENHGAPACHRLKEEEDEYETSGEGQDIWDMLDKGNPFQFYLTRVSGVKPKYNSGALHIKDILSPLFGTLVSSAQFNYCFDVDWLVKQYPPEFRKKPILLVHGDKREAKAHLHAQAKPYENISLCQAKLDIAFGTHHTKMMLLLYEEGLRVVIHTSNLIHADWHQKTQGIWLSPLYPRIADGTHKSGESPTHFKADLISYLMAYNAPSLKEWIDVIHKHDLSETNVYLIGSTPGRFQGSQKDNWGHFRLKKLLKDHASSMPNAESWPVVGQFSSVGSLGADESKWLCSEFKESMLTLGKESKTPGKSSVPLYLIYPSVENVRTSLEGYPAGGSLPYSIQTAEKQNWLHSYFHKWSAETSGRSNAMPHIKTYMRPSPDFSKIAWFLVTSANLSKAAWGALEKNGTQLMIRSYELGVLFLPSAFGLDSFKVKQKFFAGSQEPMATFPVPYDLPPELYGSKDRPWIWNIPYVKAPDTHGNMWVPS
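Compounds were preincubated with Tdp1 (1 nM final) for 15 min at room temperature before substrate (15 nM final) started a 5 min reaction; beads (10 ug/ml final) were then added for 10 min before AlphaScreen detection.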
FEN1 inhibitor: human FEN1 inhibition. P39748. 390,000 compounds, 0.35% hits. Potency, µM (top dose mostly 114 µM), most hits filed as inhibitors. Recombinant FEN1 flap cleavage, fluorescence, 15 min. AID 588795; further: nearly all actives have a fitted effect of over 65% in size
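With each library titrated from low to high concentration, compounds met 10 nM FEN1 for 15 min at room temperature before 50 nM substrate was added; readings at 0 and 15 min fed four-parameter Hill curve fits.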
POLK inh: blocks human DNA polymerase kappa activity. 400,000 compounds, 0.53% hits. Q9UBT6. purified Pol kappa, fluorescent DNA synthesis assay, 10 min. Potency, µM (doses to about 107 µM), actives largely listed as inhibitors
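First, compounds were pin-transferred onto 10 nM Pol kappa. After 15 min at room temperature, substrate was added to 50 nM final. Fluorescence was then measured kinetically at 0 and 10 min.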
Of the large screens only hits and unclear results are named; the others gave an inactive call. The call rests on the fitted dose curve; in most records, active means well fitted curve in the direction sought with a large enough effect; inconclusive means small, poorly fitted or top-dose-only effect, or another doubt; inactive means no such curve, though single readings can be large; an effect the other way counts as inactive or inconclusive.

CCCCn1c(SCC(=O)NC(=O)NCc2ccco2)nc2cc(S(N)(=O)=O)ccc21	Pol beta inh 28µM, POLH inh 79µM, Pol iota inh inconclusive, POLK inh inconclusive
Cc1ccc(S(=O)(=O)c2ccc([N+](=O)[O-])o2)cc1	Pol iota inh 17.8µM (no result: Pol beta inh, TDP1 inh)
COc1ccc(C2NC(=O)c3ccccc3N2)cc1COc1ccc(NC(C)=O)cc1 (stereo not given)	none (no result: Pol beta inh, POLH inh, Pol iota inh, FEN1 inhibitor, POLK inh)
O=C(Cc1ccccc1Cl)NC1(O)C(=O)c2ccccc2C1=O	POLH inh inconclusive, Pol iota inh 5µM
COc1ccc(-c2[nH]c(-c3ccccc3)nc2SCC(=O)NCc2ccco2)cc1OC	Pol beta inh 40µM, POLH inh inconclusive, Pol iota inh inconclusive
CCCC(=O)N(C)c1ccc(/C=C2\C=Cc3ccccc32)cc1	none (no result: Pol beta inh, POLH inh, TDP1 inh)
CCN(CC)c1ccc(NC(=O)Cn2c3ncccc3c(=O)n2-c2ccccc2)c(C)c1	none
O=C(Nc1nccs1)C1CC=CC2CCN(Cc3ccc(Cl)c(Cl)c3)C(=O)C21 (stereo not given)	none (no result: Pol beta inh, POLH inh)
CN(C)S(=O)(=O)N1CCC(Oc2cccc(C(=O)N3CCCCCCC3)c2)CC1	Pol iota inh 89.1µM
COC(=O)C1=C(C)N(Cc2ccccc2)C(=O)/C1=C\c1ccco1	Pol iota inh 50µM, POLK inh inconclusive
Cc1ccc(/C=C2/SC(=O)NC2=S)o1	Pol beta inh 20µM, POLH inh 8.91µM, Pol iota inh 7.08µM, TDP1 inh inconclusive, FEN1 inhibitor 39.8µM, POLK inh 17.8µM
COC(=O)C1=C(C)N(CCCC(=O)O)C(=O)NC1c1cc2c(cc1[N+](=O)[O-])OCO2 (stereo not given)	Pol beta inh 10µM, POLH inh 50µM, Pol iota inh 13µM, FEN1 inhibitor inconclusive, POLK inh 45µM (no result: TDP1 inh)
CCOC(=O)COc1ccc(Br)cc1/C=C\c1[nH]c(=O)[nH]c(=O)c1[N+](=O)[O-]	Pol beta inh inconclusive, POLH inh 13µM, Pol iota inh 89µM
O=C(CSc1cccc2cccnc12)NCc1ccco1	POLH inh inconclusive
C=CCOC(=O)N[C@H](c1ccco1)C(C(C)=O)C(C)=O	none (no result: Pol beta inh, POLH inh, Pol iota inh, FEN1 inhibitor, POLK inh)
COc1ccc([C@@H]2C=C(C(=O)O)O[C@H](OCCCCO)C2)cc1	none
COC(=O)c1ccccc1NC1=C/C(=N\S(=O)(=O)c2cccs2)c2ccccc2C1=O	Pol iota inh 1.41µM
CC[C@@H]1O[C@]2(C=C[C@@H]1C)C[C@H]1C[C@H](CC=C(C)[C@@H](O[C@@H]3C[C@H](OC)[C@H](O[C@@H]4C[C@H](OC)[C@H](O)[C@H](C)O4)[C@H](C)O3)[C@@H](C)C=CC=C3CO[C@@H]4[C@@H](O)C(C)=C[C@@H](C(=O)O1)[C@]34O)O2	none (no result: Pol beta inh, POLH inh, Pol iota inh, FEN1 inhibitor)
Nc1nc(N)c2c(Oc3ccc(F)cc3)cccc2n1	Pol iota inh inconclusive (no result: Pol beta inh, POLH inh, TDP1 inh)
COc1cccc(/C=C2/NC(=O)NC2=O)c1OCC(=O)Nc1ccccc1	none
CCc1nnc(NC(=O)CSc2ccc(-c3nc4ccccc4[nH]3)cn2)s1	Pol beta inh 35µM, POLH inh inconclusive, Pol iota inh inconclusive
COCC(=O)N1CCC2(CCCN(Cc3ccccc3OC)C2)CC1	none (no result: Pol beta inh, POLH inh, Pol iota inh, TDP1 inh, FEN1 inhibitor)
Cc1nc(CN(C)c2ncnc3cc(-c4ccc5c(c4)OCO5)ccc23)cs1	none (no result: Pol beta inh, POLH inh, Pol iota inh, FEN1 inhibitor, POLK inh)
COC(=O)CCC(=O)OC1(C)C(=O)C2=CN(C3CC3)C(c3ccc(OC)cc3)=CC2=C(Br)C1=O (stereo not given)	POLH inh 79.4µM, Pol iota inh inconclusive (no result: Pol beta inh)
O=C(CSc1nnc(-c2ccc(OC(F)F)cc2)o1)NC(=O)NCc1ccco1	Pol beta inh 45µM, POLH inh inconclusive, Pol iota inh 79µM
CCCC(NC(=O)Cc1c(C)c2cc3c(C)c(C)oc3c(C)c2oc1=O)C(=O)N[C@@H](Cc1ccccc1)C(=O)O (stereo not given in full)	Pol beta inh 28µM, POLH inh inconclusive, Pol iota inh inconclusive, POLK inh inconclusive (no result: TDP1 inh)
O=C1NC(Cc2ccccc2)C(=O)N1Cc1ccccc1 (stereo not given)	none (no result: Pol beta inh, TDP1 inh)
Cc1cc(S(=O)(=O)N2CCCC2)ccc1OCC(=O)NCc1ccco1	Pol beta inh 25µM, Pol iota inh inconclusive
CC1=C/C(=C\c2ccc(N(C)C)cc2)c2ccccc21	none (no result: Pol beta inh, POLH inh, TDP1 inh)
COC(=O)c1ccc(COc2ccc(/C=C(\C#N)c3nc4ccccc4[nH]3)cc2OC)o1	Pol beta inh 8.91µM, POLH inh inconclusive (no result: TDP1 inh)
COc1ccc(NC(=S)NC(NC(=O)c2ccccc2Cl)C(Cl)(Cl)Cl)c([N+](=O)[O-])c1 (stereo not given)	Pol beta inh inconclusive
Nc1c(Br)cc(/C=C/c2ccnc3ccccc23)cc1Br	Pol iota inh inconclusive, POLK inh inconclusive (no result: Pol beta inh, POLH inh, TDP1 inh)
Cc1ccc(OCCn2c(=O)cnc3ccccc32)cc1	none
Cc1nc2ccn(Cc3cccnc3)c(=O)c2cc1C(=O)NCc1ccccc1	none
Cc1cc(NC(=O)Cn2c(=O)oc3cc(S(=O)(=O)N4CCCC4)ccc32)ccc1Br	Pol beta inh 12.6µM
O=C1C=C(O)c2c(O)cccc2C1=O	Pol beta inh 15.8µM (no result: POLH inh, Pol iota inh, TDP1 inh, FEN1 inhibitor, POLK inh)
COc1ccc(-n2c(=O)c(C)nc3cnc(Nc4cccc(OC)c4)nc32)cc1	none (no result: Pol beta inh, POLH inh, Pol iota inh, TDP1 inh, FEN1 inhibitor)
CC1CCN(C(=O)CSc2c3c(nc4ccc(Cl)cc24)CCCC3)CC1	none
CCc1cc2cc(C(=O)Nc3ccc(F)cc3)sc2s1	Pol beta inh 56µM, POLH inh inconclusive, Pol iota inh inconclusive
COc1ccc([C@@H]2CC(=O)c3c(O)cc(O[C@H]4O[C@@H](CO[C@H]5O[C@@H](C)[C@@H](O)[C@@H](O)[C@@H]5O)[C@@H](O)[C@@H](O)[C@@H]4O)cc3O2)cc1O	none (no result: Pol beta inh, POLH inh, Pol iota inh, FEN1 inhibitor)
O=C(O)CN1C(=O)/C(=C\c2ccccc2OCc2ccc(Cl)cc2)SC1=S	Pol beta inh inconclusive, POLH inh 79µM, FEN1 inhibitor inconclusive (no result: TDP1 inh)
CCCS(=O)(=O)N1CCN(Cc2ccccc2OCC)CC1	Pol beta inh 89.1µM
CCCCNS(=O)(=O)c1ccc2nc(-c3cccnc3)cc(C(=O)NCCCOCC)c2c1	Pol beta inh 45µM
O=C1C[C@H]2C=CCc3cccc(c32)CN1Cc1ccc(Br)cc1	Pol iota inh inconclusive (no result: Pol beta inh, POLH inh, TDP1 inh)
O=C(/C=C/c1ccccc1Cl)c1cccnc1	Pol iota inh 40µM
COC(=O)c1c(-c2ccc(OC)cc2)sc2ccccc12	TDP1 inh 20µM (no result: Pol beta inh, POLH inh, Pol iota inh, FEN1 inhibitor, POLK inh)
Nc1nc(SCC(=O)Nc2ccc(OCc3ccccc3)cc2)n[nH]1	Pol iota inh inconclusive, TDP1 inh 71µM

Screening results deposited in PubChem by National Center for Advancing Translational Sciences (NCATS).
